VACV mCherry inh: qHTS for Stage-Specific Inhibitors of Vaccinia Orthopoxvirus: mCherry Reporter Primary qHTS; Vaccinia virus mCherry reporter infection, fluorescence; Potency, µM (titrated, usually from 36.5 µM), for the others: top-dose activity change, negative = inhibition, hits mostly inhibitors; 0.63% of 310,000 active; calls by dose curve; tested in A549 cells; note: potency is the fitted concentration of half-maximal effect; nearly all actives have a fitted effect of over 35% in size
VACV Venus inh: qHTS for Stage-Specific Inhibitors of Vaccinia Orthopoxvirus: Venus Reporter Primary qHTS. Vaccinia virus Venus reporter expression, fluorescence. 0.46% of 330,000 active. Potency, µM (highest dose often 36.5 µM), for the others: top-dose activity change, negative = inhibition, usual class: inhibitors; calls by dose curve; tested in A549 cells; note: potency is the fitted concentration of half-maximal effect; nearly all actives have a fitted effect of over 30% in size
FMDV inh: High Throughput Screening for Foot and Mouth Disease Virus Antivirals | FMDV antiviral cell-based qHTS | Potency, µM (series often up to 57.9 µM), for inactives: top-dose activity change, negative = inhibition, most hits filed as inhibitors | 1.2% of 410,000 active | AID 1159524, 2015; calls by dose curve; tested in HEK293T cells; note: read-out not given here; potency is the fitted concentration of half-maximal effect; nearly all actives have a fitted effect of over 45% in size
HCV inhibitor: qHTS Assay for Inhibitors of Hepatitis C Virus (HCV) | Huh7.5.1 HCVcc-Cre infection, luciferase reporter, 44 h | Potency, µM (series often up to 41.8 µM), for the others: at the top dose activity change, negative = inhibition, actives largely listed as inhibitors | 3.4% of 340,000 active | AID 651820, 2012; note: potency is the fitted concentration of half-maximal effect
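HCVcc-Cre virus at an moi near 0.5 was added right after compound to cells cultured 4 h from seeding (1,000 cells/well). Luciferase activity was determined 44 h later, 15 min after substrate addition at RT.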
Sm TGR inh: qHTS Assay for the Inhibitors of Schistosoma Mansoni Peroxiredoxins. Schistosoma mansoni thioredoxin glutathione reductase (TGR), Q962Y6. purified TGR, DTNB reduction, TNB absorbance 405 nm. Potency, µM (series often up to 114 µM), for the others: at the highest dose activity change, negative = inhibition, hits mostly inhibitors. 3% of 360,000 active. AID 485364, 2010; note: potency is the fitted concentration of half-maximal effect; nearly all actives have a fitted effect of over 60% in size
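Kinetic colorimetric format: TGR-catalysed, NADPH-driven DTNB reduction monitored via TNB absorbance. Enzyme dispensed at 20 nM; compound exposure 15 min at room temperature before reaction start.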
HCMV antiviral: qHTS Assay for inhibitors of the human cytomegalovirus (HCMV) | HFF cells, HCMV-luciferase reporter, 72 h; active compounds read low | activity change, negative = inhibition, % at 57.5 µM | 4.5% of 410,000 active | AID 1259415, 2018; in the data active = activity change below about -60%; inconclusive = no clear call, values can overlap the other calls; inactive = above about -39%
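Two-dose cell screen: HFF monolayers treated with compounds and infected with luciferase-expressing HCMV at 1 PFU/cell, 72 h at 37C, then lysed for luciferase measurement.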
Active calls of the source: *; i = inactive; ? = inconclusive; nt = no result shown; + = active, no number; ! = not active in a repeat; [ ] = dose if it differs, or a comment. A selection: hits, their analogues and other compounds. The true share with any hit is near 9.3%. Unless noted, calls come from the whole dose curve; as a rule, active = well fitted curve in the direction sought with a large enough effect; inconclusive = small, poorly fitted or top-dose-only effect, or another doubt; inactive = no such curve, though single readings can be large; an effect the other way counts as inactive or inconclusive. % is set by controls: 0 for no effect and ±100 for the full control effect.

SMILES | VACV mCherry inh | VACV Venus inh | FMDV inh | HCV inhibitor | Sm TGR inh | HCMV antiviral
C/C=C(\C)C(=O)N1CC2(CC(c3cccc(NC(=O)CC(c4ccccc4)c4ccccc4)c3)=NO2)C[C@H]1C(N)=O (stereo not given in full) | nt | nt | nt | nt | 0.0% | nt
C=C(C)Cn1c(N2CCN(c3ccc(OC)cc3)CC2)nc2c1c(=O)n(C)c(=O)n2C | -14.3% | -22.1% | 28.2µM* | ? | -7.2% | ?
O=C(COc1ccc(C(=O)NCCc2ccccc2)cc1)Nc1ccccc1 | 4.0% | -8.2% | 3.4% | 2.0% | 1.3% | 2.8
O=C(C1=C[C@@H](c2ccccc2)C[C@@H](OCc2ccc(CO)cc2)O1)N1CCOCC1 | -4.6% | -7.6% | -9.1% | 14.2% | 44.7µM* | -0.4
COc1cccc(Oc2nc3c(c(=O)n(Cc4ccccc4Cl)c(=O)n3C)n2C)c1 | i | -4.4% | -23.7% | nt | 6.0% | 9.2
CC(=O)O[C@H]1C(=O)[C@]2(C)[C@H]([C@H](OC(=O)c3ccccc3)[C@]3(O)C[C@H](OC(=O)[C@H](O)[C@@H](NC(=O)c4ccccc4)c4ccccc4)C(C)=C1C3(C)C)[C@]1(OC(C)=O)CO[C@@H]1C[C@@H]2O | -17.7% | -25.9% | -1.1% | 6.31µM* | nt | -11.5
CN1CCN(C(=O)C2=C[C@H](c3ccc(Br)cc3)C[C@H](OCCCCO)O2)CC1 | -0.1% | 0.0% | -13.6% | 15.1% | 22.4µM* | 3.5
Cc1ccc(NC(=O)Cc2nc(COC(=O)c3c(F)cccc3Cl)cs2)cc1 | ? | -13.4% | -22.9% | 8.91µM* | nt | -16.8
COCCCn1c(=N)c(C(=O)NCC2CCCO2)cc2c(=O)n3cccc(C)c3nc21 (stereo not given) | -15.4% | 1.1% | -25.1% | -1.7% | -9.0% | -26.8
O=C(C1=C[C@H](c2csc3ccccc23)C[C@H](OCCCCO)O1)N1CCOCC1 | i | -0.8% | 2.9% | 5.8% | ? | 27.6
CCN(CC)CCNC(=O)c1ccc(NC(=O)c2ccc3c(c2)CCC3)cc1 | nt | nt | 5.2% | 11.2µM* | -16.8% | 54.6
O=c1cc(CCl)nc(Cc2c(Cl)cccc2Cl)[nH]1 | ? | ? | ? | ? | nt | -92.8*
C#CCSc1nc(-c2cccs2)ccc1C#N | nt | -17.8% | ? | 4.47µM* | -25.0% | -21.1
COC(=O)C1=C(C)N(Cc2ccco2)C(=O)/C1=C\c1ccc(N(C)C)cc1 | -12.6% | 8.6% | -12.2% | 0.4% | -34.3% | -22.9
CCOc1ccccc1-c1nc(CN2CCN(C(=O)c3ccco3)CC2)c(C)o1 | nt | nt | -8.7% | -18.3% | ? | -7.1
CCOC(=O)c1ccc(NC(=O)N2CCN(CCc3ccccc3)CC2)cc1 | nt | nt | 8.3% | ? | -5.1% | 110.2
CC(C)(C)OC(=O)N1CCN(CCNC(=O)c2ccccc2)CC1 | nt | nt | -21.4% | 21.1% | 10.0% | -32.8
CCC(c1nnnn1Cc1ccccc1)N(Cc1ccco1)Cc1cc2cc(OC)ccc2[nH]c1=O (stereo not given) | nt | -17.4% | ? | -72.3% | ? | -2.2
Cc1n[nH]c(C)c1S(=O)(=O)N1CCCCCC1 | nt | 2.7% | 5.1% | 15.3% | -2.0% | -2.1
Cc1ccsc1C(=O)OCC(=O)NCc1ccco1 | -0.1% | -7.5% | 22.0% | 5.0% | -8.6% | 10.3
COC(=O)c1ccc(C2Nc3ccc(/C(C)=N/NC(=O)C(OC)c4ccccc4)cc3C3C=CCC32)cc1 (stereo not given) | nt | nt | -4.3% | -20.9% | 7.94µM* | 10.3
CCN(Cc1ccccc1)C(=O)COC(=O)c1cc(S(=O)(=O)Nc2c(C)n(C)n(-c3ccccc3)c2=O)ccc1C | -4.3% | -10.8% | 14.2% | -1.9% | -5.9% | -64.7*
Cc1ccc(Cn2c(=N)c(C(=O)NCC3CCCO3)cc3c(=O)n4cccc(C)c4nc32)cc1 (stereo not given) | -0.2% | -8.7% | 6.9% | 11.2µM* | 2.4% | -107.4*
CCc1ccc(CCC(=O)Nc2sc3c(c2C#N)CCCC3)o1 | nt | nt | -6.6% | 4.47µM* | -27.4% | -75.0*
Cc1ccccc1-[n+]1c(-c2ccccc2)cc(-c2ccccc2)cc1-c1ccccc1 | -2.4% | ? | 10µM* | ? | -9.5% | -96.2*
SMILES | VACV mCherry inh | VACV Venus inh | FMDV inh | HCV inhibitor | Sm TGR inh | HCMV antiviral
CCOC(=O)C1=C(O)/C(=C/c2cn(CC(=O)N3CCCC3)c3ccccc23)SC1=Nc1ccccc1 | -11.9% | 18.6% | 8.91µM* | 11.2µM* | -7.6% | nt
COc1cc2c(cc1OC)C1[C@H]3C(=CC[C@H]1OC2O)CCN3C (stereo not given in full) | i | -10.0% | -3.9% | 10.2% | nt | -102.6*
O=C(O)C1=C[C@H](C2CC2)C[C@H](OCCCCO)O1 | i | -10.6% | -15.8% | 12.7% | ? | 6.0
CCOC(=O)c1cc2c(=O)n3ccccc3nc2n(CCOC)c1=NC(=O)c1c(-c2c(F)cccc2Cl)noc1C | -3.3% | 0.8% | -3.8% | ? | 3.8% | -60.6*!
Cc1cc(C)c(Nc2cc(S(=O)(=O)O)c(N)c3c2C(=O)c2ccccc2C3=O)c(C)c1 | -24.6% | ? | 8.91µM* | 13.0% | -7.3% | 3.3
C/C=C\C(=O)Nc1cccc(C2=NOC3(C2)C[C@@H](C(N)=O)N(C(=O)C2(C)CC2)C3)c1 (stereo not given in full) | -13.3% | -0.6% | -16.8% | 0.2% | -0.7% | 16.2
CCC(c1nnnn1CCc1ccccc1)N(Cc1ccco1)Cc1cc2cc(C)cc(C)c2[nH]c1=O (stereo not given) | nt | -20.6% | ? | 10µM* | 56.2µM* | -70.6*
CC(=O)c1c(C)[nH]c(C(=O)OCc2csc(CC(=O)Nc3ccccc3C)n2)c1C | nt | nt | 20µM* | 4.47µM* | nt | 24.8
C=CCC1(O)C(=O)Nc2ccccc21 (stereo not given) | nt | 1.9% | 0.9% | -12.3% | 6.3% | 4.0
S=C(NCCc1ccccc1)NC1CCC(NC(=S)NCCc2ccccc2)CC1 (stereo not given) | -5.0% | 0.9% | -3.1% | -2.4% | nt | ?
CCOc1ccc2nc(SCC(=O)NC3CC3)sc2c1 | nt | nt | 6.6% | ? | -20.9% | 31.2
CC(C)(C)c1nn(-c2ccccc2)c2[nH]c(=O)c(CNc3ccc4c(c3)OCCO4)cc12 | i | -9.0% | nt | ? | -24.6% | -61.6*
Cc1csc(SCC(=O)Nc2cccc3nsnc23)n1 | nt | ? | -8.9% | -55.9% | ? | -74.7*
Cc1ccc(C)c(N2CCN(C(=O)CCS(=O)(=O)c3ccc4c(c3)NC(=O)C(C)S4)CC2)c1 (stereo not given) | nt | nt | 15.8µM* | 2.82µM* | -0.1% | +
COC(=O)c1ccc(NC(=O)c2c(Br)cnn2C)cc1 | nt | nt | 3.5% | 10.2% | 14.1µM* | ?
Cc1cc([N+](=O)[O-])c2ccccc2[n+]1[O-] | nt | nt | ? | 11.2µM* | 12.6µM* | nt
Cc1cc([N+](=O)[O-])ccc1NC(=O)CN1C2CCC1CC(NC(=O)NC13CC4CC(CC(C4)C1)C3)C2 (stereo not given) | i | -26.8% | ? | 2.51µM* | 8.3% | ?
COc1ccc(CCn2c(=N)c(C(=O)NCC3CCCO3)cc3c(=O)n4ccccc4nc32)cc1 (stereo not given) | nt | nt | -25.0% | 11.8% | -11.7% | -111.5*
O=C(Nc1ccccc1F)c1ccc(Br)o1 | i | -12.7% | 42.5% | ? | -2.1% | 53.8
COC(=O)C1=C(C)N(Cc2ccco2)C(=O)/C1=C\c1ccc([N+](=O)[O-])cc1 | -6.9% | 10.4% | 22.4µM* | 3.5% | 7.94µM* | -15.9
